Bioassay records as filed in PubChem BioAssay.
CYP2C19 activ: human CYP2C19 activators, primary screen, biochemical, luminescence. Cytochrome P450 2C19 (Homo sapiens), P33261. recombinant CYP2C19, luciferin-H EGE luminescence; hits give high values; 0 = fully inhibited enzyme, 1 = untreated enzyme. activation factor at 5 µM. 96,000 tested, under 10 active. AID 1025, 2008;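 active means activation factor of at least 2 at 5 µM in the primary screen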
CYP2C9 inh: blockers of cytochrome P450 2C9 activity – biochemical, luminescence, ADME assay, primary screen | P11712 | CYP2C9 Supersomes, luciferin-H conversion | inhibition, % at 5 µM | 20% of 96,000 active | AID 777, 2007;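 active means blocking of liver enzyme CYP2C9 beyond about 50% at 5 µM, limit read from the data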
CYP2C19 inh: blockers of cytochrome P450 2C19 activity – biochemical, luminescence, ADME assay, primary screen | CYP2C19 Supersomes, luciferin-H EGE luminescence, 30 min | inhibition, % at 5 µM | 21% of 96,000 active;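 active means CYP2C19 inhibition above a set limit at 5 µM in the primary screen, cut at about 50% in these data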
CYP2C9 activ: human CYP2C9 activators, primary screen, biochemical, luminescence. Cytochrome P450 2C9 (Homo sapiens), P11712. recombinant CYP2C9, luciferin-H conversion; hits give high values; factor 1 = untreated enzyme, 0 = blocked. activation factor at 5 µM. 1.4% of 96,000 active;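 active means activation factor of 2 or more for CYP2C9 at a 5 µM dose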
Cav3 T inh: Cav3.2 calcium influx blockers – cell-based, Fluo-4 calcium fluorescence, FDSS, MLSMR library, primary screen | Voltage-dependent T-type calcium channel subunit alpha-1H (Homo sapiens), O95180 | Cav3.2-expressing cells; hits give low values | B-score at 10 µM | 4% of 100,000 active | AID 449739, 2010;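 active means single-dose well whose peak fluorescence ratio is a statistical outlier from its plate by either plate-standardised score or position-corrected B-score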
Target sequence (O95180 whole entry, looked up): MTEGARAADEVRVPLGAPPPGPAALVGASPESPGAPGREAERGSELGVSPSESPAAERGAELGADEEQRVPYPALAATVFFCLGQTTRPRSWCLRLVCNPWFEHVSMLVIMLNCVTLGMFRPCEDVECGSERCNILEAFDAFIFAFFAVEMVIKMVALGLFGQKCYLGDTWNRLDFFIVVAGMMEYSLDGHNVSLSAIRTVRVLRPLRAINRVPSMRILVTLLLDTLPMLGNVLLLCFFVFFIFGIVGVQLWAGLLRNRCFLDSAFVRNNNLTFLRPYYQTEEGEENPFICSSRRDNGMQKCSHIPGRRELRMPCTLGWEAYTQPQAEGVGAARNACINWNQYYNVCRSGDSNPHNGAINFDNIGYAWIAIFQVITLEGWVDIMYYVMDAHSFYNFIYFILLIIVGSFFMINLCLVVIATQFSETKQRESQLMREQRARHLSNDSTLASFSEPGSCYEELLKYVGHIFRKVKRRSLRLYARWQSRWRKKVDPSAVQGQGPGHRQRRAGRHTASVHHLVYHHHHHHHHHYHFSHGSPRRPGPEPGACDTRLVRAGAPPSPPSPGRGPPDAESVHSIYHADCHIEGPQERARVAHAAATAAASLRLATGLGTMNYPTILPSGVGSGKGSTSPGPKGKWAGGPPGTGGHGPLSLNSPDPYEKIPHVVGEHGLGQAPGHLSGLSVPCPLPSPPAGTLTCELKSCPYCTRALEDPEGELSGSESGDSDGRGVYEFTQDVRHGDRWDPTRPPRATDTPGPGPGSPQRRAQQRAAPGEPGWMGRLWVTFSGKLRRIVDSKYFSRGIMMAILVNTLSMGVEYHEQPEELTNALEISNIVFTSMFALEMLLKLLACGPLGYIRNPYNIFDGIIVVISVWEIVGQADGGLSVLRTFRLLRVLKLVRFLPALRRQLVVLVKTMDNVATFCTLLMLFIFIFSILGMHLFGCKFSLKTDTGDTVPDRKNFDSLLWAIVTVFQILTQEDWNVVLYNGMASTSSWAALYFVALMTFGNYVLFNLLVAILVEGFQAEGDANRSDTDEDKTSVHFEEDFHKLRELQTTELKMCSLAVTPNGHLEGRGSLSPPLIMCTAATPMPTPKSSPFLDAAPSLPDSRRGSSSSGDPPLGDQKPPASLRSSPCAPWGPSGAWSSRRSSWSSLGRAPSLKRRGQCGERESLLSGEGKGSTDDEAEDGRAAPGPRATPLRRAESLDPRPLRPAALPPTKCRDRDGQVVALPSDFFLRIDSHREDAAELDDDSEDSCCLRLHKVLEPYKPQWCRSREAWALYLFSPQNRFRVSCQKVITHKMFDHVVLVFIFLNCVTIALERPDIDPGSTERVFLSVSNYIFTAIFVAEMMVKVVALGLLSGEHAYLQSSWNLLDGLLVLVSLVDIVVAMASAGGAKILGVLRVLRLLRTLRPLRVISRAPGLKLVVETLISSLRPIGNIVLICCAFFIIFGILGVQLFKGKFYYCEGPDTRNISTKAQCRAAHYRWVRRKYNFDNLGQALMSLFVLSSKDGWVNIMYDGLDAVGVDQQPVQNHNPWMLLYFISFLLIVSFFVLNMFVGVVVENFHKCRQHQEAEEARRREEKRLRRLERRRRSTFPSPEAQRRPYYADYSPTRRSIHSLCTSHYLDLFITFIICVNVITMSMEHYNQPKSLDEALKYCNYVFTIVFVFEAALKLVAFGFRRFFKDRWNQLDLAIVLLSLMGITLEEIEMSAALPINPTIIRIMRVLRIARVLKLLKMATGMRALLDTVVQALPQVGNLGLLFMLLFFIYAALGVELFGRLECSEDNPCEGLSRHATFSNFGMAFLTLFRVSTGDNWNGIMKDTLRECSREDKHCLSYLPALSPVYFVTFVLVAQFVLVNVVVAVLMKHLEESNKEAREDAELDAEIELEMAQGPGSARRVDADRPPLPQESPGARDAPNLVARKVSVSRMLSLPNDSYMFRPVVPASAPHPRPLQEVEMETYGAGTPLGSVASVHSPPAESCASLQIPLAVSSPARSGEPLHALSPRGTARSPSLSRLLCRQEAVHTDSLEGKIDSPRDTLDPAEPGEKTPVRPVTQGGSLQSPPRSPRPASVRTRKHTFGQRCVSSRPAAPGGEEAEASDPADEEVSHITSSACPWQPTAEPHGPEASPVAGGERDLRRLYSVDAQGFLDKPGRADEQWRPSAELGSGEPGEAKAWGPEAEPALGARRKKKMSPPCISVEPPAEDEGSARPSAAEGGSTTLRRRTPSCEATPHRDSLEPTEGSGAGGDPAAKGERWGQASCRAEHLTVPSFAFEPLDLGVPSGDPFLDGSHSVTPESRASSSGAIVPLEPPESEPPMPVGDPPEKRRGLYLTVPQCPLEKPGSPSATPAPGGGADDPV
Of the large screens only hits and unclear results are named; the others gave an inactive call. Sampled rows, rich in hits. Any-hit rate of the full collection: about 27%.

O=C(NC1CC1)C1=C[C@H](c2ccc(C(F)(F)F)cc2)C[C@H](OCc2ccc(CO)cc2)O1	none (no result: CYP2C19 activ, CYP2C9 inh, CYP2C19 inh, CYP2C9 activ)
Cc1nn(Cc2ccc(Cl)c(Cl)c2)c(C)c1NC(=O)c1sc2ccccc2c1Cl	CYP2C9 inh 86.7, CYP2C19 inh 69.7, Cav3 T inh -8.11
COC(=O)C(NC(=O)c1ccccc1)(Nc1nc(C)cs1)C(F)(F)F (stereo unspecified)	none
Cc1c(Cl)c([N+](=O)[O-])nn1Cc1ccc(C(=O)N/N=C\c2cccc(Br)c2)o1	CYP2C9 inh 64, CYP2C19 inh 68, Cav3 T inh -6.4
COc1ccc(OC)c(C(=O)CSc2nnc(Cc3cccs3)n2CCc2ccccc2)c1	CYP2C19 inh 55.2
NCCS	none (no result: CYP2C19 activ, CYP2C9 inh, CYP2C19 inh, CYP2C9 activ)
CCCCOCP(=O)(CC)COCCCC	none
Cc1cc(C)n2nc(C(=O)Nc3ccc4c(c3)OCO4)cc2n1	none
N#Cc1c(C(F)(F)F)cc(-c2ccccc2)nc1SCC(=O)Nc1sc2c(c1C#N)CCC2	CYP2C9 inh 71
CCNC(=O)NC(=O)C(C)Sc1nc2ccccc2n1CC(C)C (stereo unspecified)	none
Nc1nc(Cn2nnc(-c3ccccc3Cl)n2)nc(N2CCOCC2)n1	CYP2C19 inh 55
Cc1nnc(N/N=C/c2cc([N+](=O)[O-])c(N3CCC(C)CC3)cc2N2CCC(C)CC2)n1N	Cav3 T inh -6.68
O=C(Nc1cnn(C23CC4CC(CC(C4)C2)C3)c1)c1cnn2c(C(F)(F)F)cc(-c3ccco3)nc12	CYP2C9 inh 78, CYP2C19 inh 65
CCOC(=O)c1c(C)c(C(=O)NCC2CCCO2)c(C)n1C (stereo unspecified)	none
COC(=O)CCC(=O)NNC(=O)CCCOc1ccc(Cl)cc1Cl	none
O=C(N/C(=N\O)c1ccccc1)Nc1ccc(Cl)cc1	CYP2C9 inh 56, CYP2C19 inh 64, Cav3 T inh -5
Cc1ccc(NC(=O)N(CCCN2CCOCC2)Cc2cccs2)cc1C	CYP2C9 inh 53, CYP2C19 inh 63
Cn1c(NC(=O)c2ccco2)cc(=O)n(C)c1=O	none
O=C(Cn1c(=O)oc2ccccc21)Nc1ccc2c(c1)OCCO2	none
COc1c(C)cc(S(=O)(=O)NC2CC(C)(C)NC(C)(C)C2)c(C)c1C	none (no result: CYP2C19 activ, CYP2C9 inh, CYP2C19 inh, CYP2C9 activ)
COCCOC(=O)c1c(C)oc2ccc(O)c(CN3CCC(C)CC3)c12	CYP2C19 inh 51
Cc1ccc(S(=O)(=O)N2CCCC2C(=O)NC2=NCCS2)cc1 (stereo unspecified)	none
Cc1ccc(-n2c(SCC(N)=O)nc3c([nH]c4ccccc43)c2=O)cc1	CYP2C9 inh 79
COC(=O)C(NC(=O)c1ccco1)(Nc1ccc(Br)cn1)C(F)(F)F (stereo unspecified)	CYP2C19 inh 94
COc1ccc(Cl)cc1-c1n[nH]c(=S)n1C1CCCCC1	CYP2C19 inh 80, Cav3 T inh -5
CCOC(=O)CCP(=O)(O)C(C)(O)c1ccccc1 (stereo unspecified)	none
O=S(=O)(NCCC1=CCCCC1)c1cccc(S(=O)(=O)N2CCOCC2)c1	CYP2C9 inh 75, CYP2C19 inh 76
CCc1nc(C)cn1S(=O)(=O)c1cc(Br)c(C)cc1OC	CYP2C9 inh 58, CYP2C19 inh 61 (no result: Cav3 T inh)
O=C(NCCCN1CCOCC1)c1ccco1	none
COc1ccc(C(=O)Nc2cc(C(=O)NCCc3ccccc3)ccc2Cl)cc1	CYP2C9 inh 83, CYP2C19 inh 57
CC1Cc2nc(SCC(=O)N3CCN(c4ccccc4)CC3)n(CCc3ccccc3)c(=O)c2S1 (stereo unspecified)	CYP2C9 inh 75.6
COc1ccc(CN(C(=O)c2nsc(Cl)c2Cl)C(C(=O)NC2CCCCC2)c2ccc(OC)cc2)cc1 (stereo unspecified)	CYP2C9 inh 58, CYP2C19 inh 51
CCN(CC)C(=O)CN(c1ccc(F)c(Cl)c1)S(C)(=O)=O	none
C=CCn1c(C)cc(C(=O)CSc2nnc3c(Cl)cc(Cl)cn23)c1C	CYP2C19 inh 78
CC(C)(Oc1ccc(Cl)cc1)C(=O)NCc1ccncc1	CYP2C9 inh 98, CYP2C19 inh 99
CC1(C)CC(=O)c2cc(OCC(=O)NCCN3CCOCC3)ccc2O1	none
CC1CCN(c2cc(N3CCOCC3)c(F)cc2[N+](=O)[O-])CC1	none
CCOc1ccc(OCCOc2ncnc3ccccc23)cc1	none
Cc1ccc(-c2nnc3sc(-c4ccncc4)nn23)cc1	none
C=C(C)Cn1c(SCCN2CCOCC2)nc2c1c(=O)[nH]c(=O)n2C	none (no result: CYP2C19 activ, CYP2C9 inh, CYP2C19 inh, CYP2C9 activ)
Clc1ccc(-c2nn3c(-c4cccc(Cl)c4)nnc3s2)cc1	CYP2C19 inh 60.5 (no result: Cav3 T inh)
O=C(COC(=O)c1cccc(NC(=O)c2ccco2)c1)c1ccc(Br)cc1	CYP2C9 activ 2.3
COc1ccc(NC(=O)c2cccnc2N2CCCC2)cc1	CYP2C9 inh 94.1
CC(c1nnc(Sc2nnnn2-c2ccccc2)n1-c1ccc(F)cc1)N(C)C (stereo unspecified)	none
CCOC(=O)CN1C(=O)N[C@@H](c2cccc(C(F)(F)F)c2)[C@H](C(C)=O)[C@H]1C	none (no result: CYP2C19 activ, CYP2C9 inh, CYP2C19 inh, CYP2C9 activ)
O=C1c2ccsc2SCCN1Cc1c(Cl)cccc1Cl	CYP2C9 inh 88.7, CYP2C19 inh 97.1, Cav3 T inh -5.63
CCOC(=O)C1C(=O)CC(C)(O)C(C(=O)OCC)C1c1ccc(OCC)cc1 (stereo unspecified)	none
Cc1cc(C)nc(N(C#N)Cc2ccccc2Cl)n1	CYP2C19 inh 68, CYP2C9 activ 2.8 (no result: Cav3 T inh)
COc1ccc(NC(=O)C=C(C)C)cc1Cl	CYP2C19 inh 58
O=C(Cc1ccc(-n2cccc2)cc1)N1CCN(c2ccccc2F)CC1	CYP2C9 inh 63.3 (no result: Cav3 T inh)
COc1ccc(-c2cn3c(C)c(C(=O)N4CCCc5ccccc54)sc3n2)cc1	none (no result: CYP2C19 activ, CYP2C9 inh, CYP2C19 inh, CYP2C9 activ)
CCOC(=O)CSc1nnc(CNC(=O)c2ccc(S(=O)(=O)N3CCCC3)cc2)n1C	none (no result: Cav3 T inh)
COc1cccc(NC(=O)C(NCC2CCCCC2)c2ccccc2)c1 (stereo unspecified)	CYP2C9 inh 77, CYP2C19 inh 79
CC1Cc2nc(SCC(=O)N3CCCC3)n(C)c(=O)c2S1 (stereo unspecified)	none
CCC(c1nnnn1CCc1ccccc1)N(Cc1ccco1)Cc1cc2c(C)ccc(C)c2[nH]c1=O (stereo unspecified)	CYP2C9 inh 94, CYP2C19 inh 93
C/C=C/c1ccc(OCCSc2nc(C)cc(=O)[nH]2)c(OC)c1	CYP2C9 inh 53
CCc1ccc2[nH]c(=O)c(CN(Cc3ccccc3)Cc3nnnn3Cc3ccco3)cc2c1	none
CC(C)Cc1nnc(NC(=O)CSc2nc(N)cc(=O)[nH]2)s1	none
CC1CCN(C(=O)CSc2nc3ccccc3[nH]2)CC1	CYP2C19 inh 74
Cc1cccc(NC(=O)c2cc3c(n(-c4ccccc4)c2=O)CCCC3=O)n1	CYP2C9 inh 50
O=S(=O)(c1ccc(Cl)c(Cl)c1)c1snnc1-c1ccccc1	CYP2C9 inh 90.2, CYP2C19 inh 98.7
Cc1ccc(-n2c(C)cc(/C=N/NC(=O)CC3(C)OCCO3)c2C)c(C)c1	none (no result: CYP2C19 activ, CYP2C9 inh, CYP2C19 inh, CYP2C9 activ)
Cn1c(=O)[nH]c(=O)c2c1nc(NCc1ccccc1)n2CC(O)c1ccccc1 (stereo unspecified)	none (no result: Cav3 T inh)
CNC(=O)c1ccccc1F	none
CCn1c2ccccc2c2nc3cc(S(=O)(=O)N4CCOCC4)ccc3nc21	CYP2C9 inh 85 (no result: Cav3 T inh)
COc1ccc(C2=Nn3c(nnc3C3CCCCC3)SC2)cc1OC	CYP2C9 inh 72, CYP2C19 inh 64
Cc1cc(NC(=O)COC(=O)C(Nc2ccc(C(F)(F)F)cc2Cl)C(C)C)no1 (stereo unspecified)	CYP2C9 inh 52, CYP2C19 inh 57, Cav3 T inh -4.5
